Source: the supplement of paper PMC7366291
Where a name gives a salt, the structure may show the parent alone. ± gives the standard deviation of the averaged measurements.

These molecules were tested on Danio rerio Tg(wt1b:EGFP) embryo, pronephros (assay: glomerular width (mean of left and right), fold change vs DMSO control; higher = wider glomerulus). Settings: 25 µM; exposure: 24-48 hpf.
Summary of the method: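 In HEPES-buffered E3 with 0.003% PTU and 0.5% DMSO, dechorionated Tg(wt1b:EGFP) zebrafish embryos were exposed to 25 μM compound from 24 to 48 hpf at 28.5°C. Pronephroi were then imaged dorsally at 470 nm in 10 z-slices, in 96-well plates filled with agarose. On maximum projections, a Fiji macro turned 16 manually placed reference points into distances and angles, and values more than 2 SD from the feature mean were excluded. Features are fold changes relative to the mean of DMSO-treated embryos from the same day.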

| Compound | glomerular width |
| --- | --- |
| Cc1cccc(C)c1OCC(C)N (stereo not given) [Mexiletine hydrochloride] | 0.98 ± 0.033 |
| CCCOc1ccccc1-c1nc2[nH]nnc2c(=O)[nH]1 [Zaprinast] | 0.99 ± 0.074 |
| CN(C)CCCN1c2ccccc2Sc2ccccc21 [Promazine hydrochloride] | 1.044 ± 0.0041 |
| CCCCC(=O)N(Cc1ccc(-c2ccccc2-c2nnn[nH]2)cc1)[C@H](C(=O)O)C(C)C [Valsartan] | 1.09 ± 0.026 |
| OCCN1CCN(CCCN2c3ccccc3Sc3ccc(C(F)(F)F)cc32)CC1 [Fluphenazine dihydrochloride] | 1.07 ± 0.02 |
| CC(C)C(=O)OCC(=O)[C@@]12O[C@H](C3CCCCC3)O[C@@H]1C[C@H]1[C@@H]3CCC4=CC(=O)C=C[C@]4(C)[C@H]3[C@@H](O)C[C@@]12C [Ciclesonide] | 0.937 ± 0.0044 |
| Nc1ccc(C(=O)O)c(O)c1 [4-aminosalicylic acid] | 0.9604 ± 0.008 |
| N=C(N=C(N)N)N1CCOCC1 [Moroxidine hydrochloride] | 1.07 ± 0.049 |
| CC1(C)S[C@@H]2[C@H](NC(=O)[C@H](N)c3ccccc3)C(=O)N2[C@H]1C(=O)O [Ampicillin trihydrate] | 1.03 ± 0.016 |
| NCCCC[C@H](N[C@@H](CCc1ccccc1)C(=O)O)C(=O)N1CCC[C@H]1C(=O)O [Lisinopril] | 0.998 ± 0.058 |
| CNC[C@H](O)[C@@H](O)[C@H](O)[C@H](O)CO [Meglumine] | 1.03 ± 0.061 |
| Cc1cc(NS(=O)(=O)c2ccc(N)cc2)no1 [Sulfamethoxazole] | 1.05 ± 0.026 |
| Nc1nc2c(ncn2COC(CO)CO)c(=O)[nH]1 [Ganciclovir] | 1.009 ± 0.0021 |
| Oc1ncnc2[nH]ncc12 [Allopurinol] | 0.984 ± 0.018 |
| CN1CCC(=C2c3ccccc3CCc3cccnc32)CC1 [Azatadine maleate] | 0.9513 ± 0.00027 |
| CC(C)(C)NC(=O)[C@@H]1C[C@@H]2CCCC[C@@H]2CN1C[C@@H](O)[C@H](Cc1ccccc1)NC(=O)[C@H](CC(N)=O)NC(=O)c1ccc2ccccc2n1 [Saquinavir mesylate] | 1.04 ± 0.085 |
| NC[C@H]1O[C@H](O[C@H]2[C@H](O[C@@H]3O[C@H](CO)[C@@H](O)[C@H]3O)[C@@H](O)[C@H](N)C[C@@H]2N)[C@H](N)[C@@H](O)[C@@H]1O [Ribostamycin sulfate salt] | 1.08 ± 0.019 |
| Cc1cc(CC(=O)O)n(C)c1C(=O)c1ccc(Cl)cc1 [Zomepirac sodium salt] | 0.811 ± 0.033 |
| CCSc1ccc2c(c1)N(CCCN1CCN(C)CC1)c1ccccc1S2 [Thiethylperazine dimalate] | 1.054 ± 0.0092 |
| CCCc1nc2c(C)cc(-c3nc4ccccc4n3C)cc2n1Cc1ccc(-c2ccccc2C(=O)O)cc1 [Telmisartan] | 0.988 ± 0.024 |

| Compound | glomerular width |
| --- | --- |
| CNCCc1ccccn1 [Betahistine mesylate] | 1.06 ± 0.034 |
| CCOC(=O)[C@H](CCc1ccccc1)N[C@@H](C)C(=O)N1[C@H](C(=O)O)C[C@@H]2CCC[C@@H]21 [Ramipril] | 0.8501 ± 0.0032 |
| CC[N+](C)(C)Cc1ccccc1Br [Bretylium tosylate] | 0.9664 ± 0.0094 |
| Cc1ccc(C(=O)c2ccc(CC(=O)O)n2C)cc1 [Tolmetin sodium salt dihydrate] | 1.006 ± 0.0038 |
| CN(c1nccc(=O)[nH]1)C1CCN(c2nc3ccccc3n2Cc2ccc(F)cc2)CC1 [Mizolastine] | 1.1 ± 0.017 |
| COc1ccc(C(=O)NCc2ccc(OCCN(C)C)cc2)cc1OC [Itopride] | 0.962 ± 0.017 |
| NC[C@@H]1O[C@H](O[C@H]2[C@@H](O)[C@H](O[C@@H]3[C@@H](O)[C@H](N)C[C@H](N)[C@H]3O[C@H]3O[C@H](CO)[C@@H](O)[C@H](O)[C@H]3N)O[C@@H]2CO)[C@H](N)[C@@H](O)[C@@H]1O [Paromomycin sulfate] | 1.07 ± 0.0023 |
| O=P(O)(O)C(O)(Cn1ccnc1)P(=O)(O)O [Zoledronic acid hydrate] | 1.04 ± 0.015 |
| CC12CC3CC(C)(C1)CC(N)(C3)C2 [Memantine Hydrochloride] | 1.05 ± 0.079 |
| Cc1ccccc1OCC(O)CO (stereo not given) [Mephenesin] | 1.01 ± 0.012 |
| COc1cc(N)c(Cl)cc1C(=O)NC1CCN(Cc2ccccc2)CC1 [Clebopride maleate] | 0.9245 ± 0.0057 |
| N=C(N)NC(=O)c1nc(Cl)c(N)nc1N [Amiloride hydrochloride dihydrate] | 0.978 ± 0.074 |
| CN(C)C(=O)C(CCN1CCC(O)(c2ccc(Cl)cc2)CC1)(c1ccccc1)c1ccccc1 [Loperamide hydrochloride] | 1.04 ± 0.12 |
| CNCCCC12CCC(c3ccccc31)c1ccccc12 [Maprotiline hydrochloride] | 0.992 ± 0.049 |
| CCCCOc1ccc(C(=O)CCN2CCCCC2)cc1 [Dyclonine hydrochloride] | 1.02 ± 0.071 |
| Cn1c(=O)c2c(ncn2CCO)n(C)c1=O [Etofylline] | 0.951 ± 0.023 |
| Nc1ccc(C(=O)NCC(=O)O)cc1 [Aminohippuric acid] | 0.993 ± 0.03 |
| CCCc1cc(C(N)=S)ccn1 [Prothionamide] | 0.9746 ± 0.0041 |
| O=C1[C@H]2CCCC[C@H]2C(=O)N1CCCCN1CCN(c2nsc3ccccc23)CC1 [Perospirone] | 0.9761 ± 0.0054 |
| Nc1ccc(S(=O)(=O)NC(=O)c2ccccc2)cc1 [Sulfabenzamide] | 0.98 ± 0.04 |
